37 compounds from the supplement of paper PMC9177965 can be followed below.

The structures appear in SMILES notation.

The assay deals with HT29 sg-Ctrl (RNF43 wildtype). Description: cell viability activity relative to DMSO (negative = inhibition); higher = more viable cells (less growth inhibition). As to conditions: 5 µM; 96 h. The procedure: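 Broad Repurposing Library primary screen at a single dose of 5 uM. HT29 sg-Ctrl and HT29 RNF43 G659fs CRISPR-edited isogenic cells were seeded at 2500 cells/well in 384-well plates in duplicate and treated for 96 h. Viability was read by CellTiter-Glo and reported as % activity relative to DMSO, with MG132 as the positive control (negative = growth inhibition).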
Turning to `N[C@@H](Cn1ccc(=O)n(Cc2ccccc2C(=O)O)c1=O)C(=O)O`, the cell viability activity is -34.1%.
For `COc1ccc(S(=O)(=O)Nc2cccnc2Nc2ccc(O)cc2)cc1`, the cell viability activity is -55.9%.
Consider `Cc1ccc(C(=O)Nc2ccc(CN3CCN(C)CC3)c(C(F)(F)F)c2)cc1C#Cc1cnc2[nH]ncc2c1`, for which the cell viability activity is -94%.
Consider `Cc1cccc(/C=N/Nc2cc(N3CCOCC3)nc(OCCc3ccccn3)n2)c1`, for which the cell viability activity was -62.4%.
With `Nc1ncnc2c1nc(Br)n2[C@@H]1O[C@@H]2COP(=O)(O)O[C@H]2[C@H]1O` the figure was -6.53%.
With `NC(=S)N/N=C/c1ncccc1N` the figure was -69.1%; with `Cc1cccc(C)c1NC(=O)CN1CCN(CCCC(c2ccc(F)cc2)c2ccc(F)cc2)CC1`, -46%; with `Clc1ccc(C2(c3ccc(-c4cn[nH]c4)cc3)CCNCC2)cc1`, -86.8%.
Then `C=CCc1cccc(/C=N/NC(=O)CN2CCN(Cc3ccccc3)CC2)c1O`, with -42.7%; and `CC(C=CC(=O)NO)=CC(C)C(=O)c1ccc(N(C)C)cc1` (configuration not stated), with -94.9%.
Turning to `Cc1nc(NC(=O)N2CCC[C@H]2C(N)=O)sc1-c1ccnc(C(C)(C)C(F)(F)F)c1`, the cell viability activity was -16%.
With `C[C@H]1O[C@@H](O[C@H]2[C@@H](O)C[C@H](O[C@H]3[C@@H](O)C[C@H](O[C@H]4CC[C@@]5(C)[C@H](CC[C@@H]6[C@@H]5CC[C@]5(C)[C@@H](C7=CC(=O)OC7)CC[C@]65O)C4)O[C@@H]3C)O[C@@H]2C)C[C@H](O)[C@@H]1O` the figure was -93.4%.
In the case of `CN1CCC(CNc2ccc3ncc(-c4cccc(OC(F)(F)F)c4)n3n2)CC1`, the cell viability activity was -52.2%.
With `CN(c1ccccc1CNc1nc(Nc2ccc3c(c2)CC(=O)N3)ncc1C(F)(F)F)S(C)(=O)=O` the figure was -57.8%; with `Clc1ccc(Cn2c(CN3CCCC3)nc3ccccc32)cc1`, 11.6%; with `Cc1ccc(C(=O)N(CCCN)[C@@H](c2oc3cc(Cl)ccc3c(=O)c2Cc2ccccc2)C(C)C)cc1`, -78.3%.
As for `CC[C@H](CO)Nc1nc(NCc2ccc(-c3ccccn3)cc2)c2ncn(C(C)C)c2n1`, the cell viability activity is -92.1%.
Turning to `COC(=O)C[C@](O)(CCCC(C)(C)O)C(=O)O[C@@H]1C(OC)=C[C@]23CCCN2CCc2cc4c(cc2[C@H]13)OCO4`, the cell viability activity was -86.7%.
Consider `COc1cc(N2CCC(N3CCN(C)CC3)CC2)ccc1Nc1ncc(Cl)c(Nc2ccccc2P(C)(C)=O)n1`, for which the cell viability activity is -81%.
With `N=C(NCCCCCCNC(=N)NC(=N)Nc1ccc(Cl)cc1)NC(=N)Nc1ccc(Cl)cc1` the figure was -24.9%.
Then `C[C@@H](CN1CC(=O)NC(=O)C1)N1CC(=O)NC(=O)C1`, with -44.6%; and `Cc1csc(-c2nnc(Nc3ccc(Oc4ncccc4-c4ccnc(N)n4)cc3)c3ccccc23)c1`, with -46.6%.
Then `CCNC(=O)c1noc(-c2cc(C(C)C)c(O)cc2O)c1-c1ccc(CN2CCOCC2)cc1`, with -86%; and `CC(C)N1CCN(c2ccc(OC[C@@H]3CO[C@@](Cn4cncn4)(c4ccc(Cl)cc4Cl)O3)cc2)CC1`, with -76%; and `Nc1ccc2cc3ccc(N)cc3nc2c1`, with -47.4%.
Regarding `CN(C)CCCCC(=O)Nc1ccc(NC(=S)NC(=O)c2ccc(C(C)(C)C)cc2)cc1`, the cell viability activity is -91.9%.
With `C[C@@H](Oc1cc(-c2cnn(C3CCNCC3)c2)cnc1N)c1c(Cl)ccc(F)c1Cl`, the cell viability activity is -95.4%.
With `COc1cc(-c2ncn(/C=C/C(=O)OC(C)C)n2)cc(C(F)(F)F)c1`, the cell viability activity is -76.9%.
As for `CC(C)c1cc(-c2n[nH]c(=O)n2-c2ccc3c(ccn3C)c2)c(O)cc1O`, the cell viability activity was -81.7%.
In the case of `CCNC(=O)Nc1ccc(-c2nc3c(c(N4CCOC[C@@H]4C)n2)CCN(C2COC2)C3)cc1`, the cell viability activity was -22%.
Then `CNC(=O)CN1CCC(Oc2cc3c(Nc4cccc(Cl)c4F)ncnc3cc2OC)CC1`, with -24.1%.
For the compound `Nc1ncnc2c1c(-c1cccc(OCc3ccccc3)c1)cn2C1CC(CN2CCCC2)C1` (configuration not stated), the cell viability activity is -56.6%.
With `CN1C/C=C/CCOc2cccc(c2)-c2ccnc(n2)Nc2cccc(c2)C1`, the cell viability activity is -89.6%.
With `CCCCc1ccc2[nH]c(NC(=O)OC)nc2c1` the figure was -76.7%; with `O=[N+]([O-])c1ccccc1S(=O)(=O)NCC1CCC(CNCC2CCc3ccccc3C2)CC1` (configuration not stated), -61.4%; with `Nc1nccc2c1ncn2[C@@H]1C=C(CO)[C@@H](O)[C@H]1O`, -40.1%.
With `C=CC(=O)Nc1cccc(Sc2nc(Nc3ccc(N4CCN(C)CC4)cc3)ncc2Cl)c1` the figure was -42.7%.
